Our source for the Percent Effect values is ChEMBL document CHEMBL3988442, “University of Dundee, Small-Polar-MMV Screening Library” (2021).

Structures are written as SMILES. For some of these results: Measured potencies and affinities stand elsewhere.

Design in all cases: scale not given: direction of the effect not stated beside the values
Assay [1] deals with Protein translocase subunit SecA (Escherichia coli (strain K12)) (UniProt P10408). In words: Assay to Identify E. coli SecA ATPase Inhibitors. The following applies: 30 µM. In kind it is functional.
Chain of Protein translocase subunit SecA (Escherichia coli (strain K12)) (P10408 whole entry): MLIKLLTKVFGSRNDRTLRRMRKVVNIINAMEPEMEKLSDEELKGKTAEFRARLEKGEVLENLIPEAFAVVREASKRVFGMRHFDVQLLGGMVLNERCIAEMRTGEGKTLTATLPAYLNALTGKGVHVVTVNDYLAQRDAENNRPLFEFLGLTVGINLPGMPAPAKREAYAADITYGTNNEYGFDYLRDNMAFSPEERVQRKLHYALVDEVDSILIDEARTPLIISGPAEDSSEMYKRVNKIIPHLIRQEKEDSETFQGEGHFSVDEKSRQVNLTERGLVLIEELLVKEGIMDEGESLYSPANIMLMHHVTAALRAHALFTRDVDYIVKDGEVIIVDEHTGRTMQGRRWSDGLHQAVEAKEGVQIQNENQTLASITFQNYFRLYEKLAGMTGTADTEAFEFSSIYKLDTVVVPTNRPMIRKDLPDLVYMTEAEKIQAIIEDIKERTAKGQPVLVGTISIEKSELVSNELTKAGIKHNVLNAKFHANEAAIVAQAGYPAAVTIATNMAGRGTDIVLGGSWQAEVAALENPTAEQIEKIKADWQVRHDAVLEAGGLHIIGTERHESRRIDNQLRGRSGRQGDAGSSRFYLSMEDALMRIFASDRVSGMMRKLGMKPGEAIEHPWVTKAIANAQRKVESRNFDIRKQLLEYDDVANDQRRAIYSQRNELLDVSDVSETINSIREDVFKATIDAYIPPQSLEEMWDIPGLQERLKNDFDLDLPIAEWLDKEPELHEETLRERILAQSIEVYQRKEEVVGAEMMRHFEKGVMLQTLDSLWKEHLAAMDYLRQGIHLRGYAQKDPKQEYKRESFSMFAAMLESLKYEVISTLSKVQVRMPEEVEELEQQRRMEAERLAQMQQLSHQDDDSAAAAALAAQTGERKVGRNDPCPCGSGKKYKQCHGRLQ
Assay [2] deals with T1, Ubiquitin-activating enzyme e1, putative (Leishmania donovani (strain BPK282A1)) (UniProt E9BSI1).
T1 sequence (whole entry): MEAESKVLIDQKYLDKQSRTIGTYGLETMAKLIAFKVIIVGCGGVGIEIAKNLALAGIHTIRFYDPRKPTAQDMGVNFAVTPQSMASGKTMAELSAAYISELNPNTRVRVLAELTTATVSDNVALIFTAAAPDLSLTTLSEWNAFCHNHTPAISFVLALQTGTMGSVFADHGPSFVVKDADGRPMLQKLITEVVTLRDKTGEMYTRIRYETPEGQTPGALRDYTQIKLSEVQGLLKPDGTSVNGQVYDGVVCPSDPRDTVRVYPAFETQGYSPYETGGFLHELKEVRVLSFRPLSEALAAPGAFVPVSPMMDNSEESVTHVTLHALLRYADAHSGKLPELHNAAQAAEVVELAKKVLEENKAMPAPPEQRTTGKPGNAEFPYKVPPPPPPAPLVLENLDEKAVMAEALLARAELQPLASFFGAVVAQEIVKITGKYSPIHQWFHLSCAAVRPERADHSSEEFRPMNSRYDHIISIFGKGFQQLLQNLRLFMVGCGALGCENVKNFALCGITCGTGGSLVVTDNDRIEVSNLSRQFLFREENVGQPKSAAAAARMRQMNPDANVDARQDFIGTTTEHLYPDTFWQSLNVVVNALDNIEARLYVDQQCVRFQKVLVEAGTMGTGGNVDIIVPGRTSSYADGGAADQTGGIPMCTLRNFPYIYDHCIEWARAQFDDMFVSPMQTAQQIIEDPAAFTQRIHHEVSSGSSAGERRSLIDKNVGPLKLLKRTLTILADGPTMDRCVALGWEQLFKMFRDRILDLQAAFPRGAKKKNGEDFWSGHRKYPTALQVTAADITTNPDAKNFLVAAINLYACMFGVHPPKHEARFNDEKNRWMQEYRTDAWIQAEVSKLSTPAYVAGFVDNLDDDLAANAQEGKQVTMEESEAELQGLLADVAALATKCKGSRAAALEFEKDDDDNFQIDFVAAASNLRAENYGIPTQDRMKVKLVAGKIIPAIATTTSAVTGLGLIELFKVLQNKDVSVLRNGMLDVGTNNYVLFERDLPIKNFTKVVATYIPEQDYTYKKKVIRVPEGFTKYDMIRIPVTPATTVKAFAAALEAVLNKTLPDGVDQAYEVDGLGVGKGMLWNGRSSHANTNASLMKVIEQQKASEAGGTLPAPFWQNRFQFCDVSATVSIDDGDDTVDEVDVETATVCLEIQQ
The assay can be described thus: Leishmania donovani Ubiquitin Activating Enzyme (LdE1). The conditions noted are these: 30 µM. Format: functional.

The target of assay [3] is AMP-activated protein kinase, AMPK (Homo sapiens) (UniProt P54646+O43741+P54619+Q9UGJ0+Q9Y478+Q13131+Q9UGI9). The assay can be described thus: AMP-dependent Kinase enzyme assay. An in vitro enzyme assay that detects ADP turnover that is directly proportional to AMPK activity. This uses naive AMPK that is activated during the assay with MK-8722. In kind it is functional. The conditions noted are these: 30 µM.

The target in assay [4] is Sialic acid-binding Ig-like lectin 9 (Homo sapiens) (UniProt Q9Y336). In words: Hs-Siglec9 ALPHAscreen SOP 20170721. The conditions noted are these: 10 µM.
Chain of Sialic acid-binding Ig-like lectin 9 (Homo sapiens) (Q9Y336 whole entry): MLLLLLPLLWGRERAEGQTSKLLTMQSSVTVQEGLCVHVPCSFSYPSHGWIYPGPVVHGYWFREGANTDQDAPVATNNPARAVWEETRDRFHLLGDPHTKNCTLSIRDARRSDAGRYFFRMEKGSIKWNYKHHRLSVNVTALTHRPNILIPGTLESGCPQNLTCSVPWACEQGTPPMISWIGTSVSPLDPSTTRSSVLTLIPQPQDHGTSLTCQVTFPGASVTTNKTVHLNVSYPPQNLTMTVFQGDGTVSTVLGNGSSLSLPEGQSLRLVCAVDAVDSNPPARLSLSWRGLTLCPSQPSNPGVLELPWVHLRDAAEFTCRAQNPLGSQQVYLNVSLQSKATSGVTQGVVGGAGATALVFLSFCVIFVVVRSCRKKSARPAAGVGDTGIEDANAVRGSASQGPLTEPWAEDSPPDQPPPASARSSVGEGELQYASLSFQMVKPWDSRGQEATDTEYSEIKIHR
In assay [5] the test system is Trypanosoma cruzi. In words: Trypanosoma cruzi phosphomannomutase and mannose-1-phosphate guanylyltransferase assay. In kind it is functional. The conditions noted are these: 10 µM.
For assay [6], the target named is T2, Arginase-2, mitochondrial (Homo sapiens) (UniProt P78540).
T2 sequence (whole entry): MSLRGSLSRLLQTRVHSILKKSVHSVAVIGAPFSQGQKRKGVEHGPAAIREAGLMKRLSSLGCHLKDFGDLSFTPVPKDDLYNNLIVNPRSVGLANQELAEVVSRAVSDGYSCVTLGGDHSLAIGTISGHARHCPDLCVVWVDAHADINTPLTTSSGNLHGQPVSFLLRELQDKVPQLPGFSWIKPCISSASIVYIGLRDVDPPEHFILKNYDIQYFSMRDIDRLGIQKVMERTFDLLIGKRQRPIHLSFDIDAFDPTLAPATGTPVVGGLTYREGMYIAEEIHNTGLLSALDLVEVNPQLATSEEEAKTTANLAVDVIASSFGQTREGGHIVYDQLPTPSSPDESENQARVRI
The assay can be described thus: in vitro enzyme assay to detect the production of urea directly proportional to the activity of Arginase II. Also: in the data most compounds retested in dose-response had high values. In kind it is functional. The following applies: 33.3 µM.

Assay [7] deals with T3, Proteasome subunit beta (Trypanosoma cruzi) (UniProt O96673).
T3 sequence (whole entry): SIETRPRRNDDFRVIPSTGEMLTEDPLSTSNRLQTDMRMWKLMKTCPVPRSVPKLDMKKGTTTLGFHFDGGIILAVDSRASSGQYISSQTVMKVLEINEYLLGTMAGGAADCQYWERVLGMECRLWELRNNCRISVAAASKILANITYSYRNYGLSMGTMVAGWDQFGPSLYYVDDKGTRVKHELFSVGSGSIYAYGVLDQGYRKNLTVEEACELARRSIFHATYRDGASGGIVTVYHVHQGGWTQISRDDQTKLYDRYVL
The assay can be described thus: Trypanosoma cruzi proteasome chymotrypsin-like activity (TcProtChymo) assay. Also: in the data most compounds retested in dose-response had high values. The following applies: 9.37 µM. In kind it is functional.

The species entered for assay [8] is Homo sapiens. The assay can be described thus: To identify inhibition of the IFN signalling (Jak-Stat) pathway via expression of an eGFP reporter gene under the control of an IFN-stimulated response element (ISRE) containing MxA promoter. In kind it is functional. The following applies: 30 µM. A general note: A reporter such as luciferase makes a cellular process visible.

Assay [9] has as its target T4, Tyrosyl-tRNA synthetase, putative (Trypanosoma cruzi (strain CL Brener)) (UniProt Q4DSP6).
T4 sequence (whole entry): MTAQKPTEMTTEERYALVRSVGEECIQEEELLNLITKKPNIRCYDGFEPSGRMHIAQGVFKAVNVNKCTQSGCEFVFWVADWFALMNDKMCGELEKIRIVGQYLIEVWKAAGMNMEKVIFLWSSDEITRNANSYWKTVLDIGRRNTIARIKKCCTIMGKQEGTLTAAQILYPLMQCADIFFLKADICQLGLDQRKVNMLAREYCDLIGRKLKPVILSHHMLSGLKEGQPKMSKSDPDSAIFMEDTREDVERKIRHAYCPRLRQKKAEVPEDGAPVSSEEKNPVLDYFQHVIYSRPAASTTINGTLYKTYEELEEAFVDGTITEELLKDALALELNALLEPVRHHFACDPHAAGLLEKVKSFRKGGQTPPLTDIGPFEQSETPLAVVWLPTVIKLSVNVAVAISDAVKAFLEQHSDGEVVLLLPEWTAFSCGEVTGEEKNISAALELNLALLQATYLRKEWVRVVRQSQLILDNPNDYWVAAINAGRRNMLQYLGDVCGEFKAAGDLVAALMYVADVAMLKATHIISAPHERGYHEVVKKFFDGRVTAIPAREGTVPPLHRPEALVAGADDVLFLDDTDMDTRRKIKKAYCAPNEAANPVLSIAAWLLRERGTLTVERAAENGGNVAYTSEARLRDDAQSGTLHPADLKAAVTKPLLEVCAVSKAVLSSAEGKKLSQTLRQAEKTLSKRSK
In words: Trypanosoma cruzi tyrosyl tRNA synthetase (TcYRS) _High Tyrosine SOP. Also: in the data most compounds retested in dose-response had high values. Format: functional. The conditions noted are these: 30 µM.

The target in assay [10] is T4, Tyrosyl-tRNA synthetase, putative (Trypanosoma cruzi (strain CL Brener)). The assay can be described thus: Trypanosoma cruzi tyrosyl tRNA synthetase (TcYRS) SOP. In kind it is functional. The conditions noted are these: 30 µM.
Assay [11] deals with Chromo domain-containing protein 1 (Saccharomyces cerevisiae (strain ATCC 204508 / S288c) (Baker's yeast)) (UniProt P32657). The assay can be described thus: ScCHD-1 Enzyme Inhibition Assay. Also: in the data most compounds retested in dose-response had high values. In kind it is functional. The conditions noted are these: 30 µM.
Chain of Chromo domain-containing protein 1 (Saccharomyces cerevisiae (strain ATCC 204508 / S288c) (Baker's yeast)) (P32657 whole entry, the tested form may be a part): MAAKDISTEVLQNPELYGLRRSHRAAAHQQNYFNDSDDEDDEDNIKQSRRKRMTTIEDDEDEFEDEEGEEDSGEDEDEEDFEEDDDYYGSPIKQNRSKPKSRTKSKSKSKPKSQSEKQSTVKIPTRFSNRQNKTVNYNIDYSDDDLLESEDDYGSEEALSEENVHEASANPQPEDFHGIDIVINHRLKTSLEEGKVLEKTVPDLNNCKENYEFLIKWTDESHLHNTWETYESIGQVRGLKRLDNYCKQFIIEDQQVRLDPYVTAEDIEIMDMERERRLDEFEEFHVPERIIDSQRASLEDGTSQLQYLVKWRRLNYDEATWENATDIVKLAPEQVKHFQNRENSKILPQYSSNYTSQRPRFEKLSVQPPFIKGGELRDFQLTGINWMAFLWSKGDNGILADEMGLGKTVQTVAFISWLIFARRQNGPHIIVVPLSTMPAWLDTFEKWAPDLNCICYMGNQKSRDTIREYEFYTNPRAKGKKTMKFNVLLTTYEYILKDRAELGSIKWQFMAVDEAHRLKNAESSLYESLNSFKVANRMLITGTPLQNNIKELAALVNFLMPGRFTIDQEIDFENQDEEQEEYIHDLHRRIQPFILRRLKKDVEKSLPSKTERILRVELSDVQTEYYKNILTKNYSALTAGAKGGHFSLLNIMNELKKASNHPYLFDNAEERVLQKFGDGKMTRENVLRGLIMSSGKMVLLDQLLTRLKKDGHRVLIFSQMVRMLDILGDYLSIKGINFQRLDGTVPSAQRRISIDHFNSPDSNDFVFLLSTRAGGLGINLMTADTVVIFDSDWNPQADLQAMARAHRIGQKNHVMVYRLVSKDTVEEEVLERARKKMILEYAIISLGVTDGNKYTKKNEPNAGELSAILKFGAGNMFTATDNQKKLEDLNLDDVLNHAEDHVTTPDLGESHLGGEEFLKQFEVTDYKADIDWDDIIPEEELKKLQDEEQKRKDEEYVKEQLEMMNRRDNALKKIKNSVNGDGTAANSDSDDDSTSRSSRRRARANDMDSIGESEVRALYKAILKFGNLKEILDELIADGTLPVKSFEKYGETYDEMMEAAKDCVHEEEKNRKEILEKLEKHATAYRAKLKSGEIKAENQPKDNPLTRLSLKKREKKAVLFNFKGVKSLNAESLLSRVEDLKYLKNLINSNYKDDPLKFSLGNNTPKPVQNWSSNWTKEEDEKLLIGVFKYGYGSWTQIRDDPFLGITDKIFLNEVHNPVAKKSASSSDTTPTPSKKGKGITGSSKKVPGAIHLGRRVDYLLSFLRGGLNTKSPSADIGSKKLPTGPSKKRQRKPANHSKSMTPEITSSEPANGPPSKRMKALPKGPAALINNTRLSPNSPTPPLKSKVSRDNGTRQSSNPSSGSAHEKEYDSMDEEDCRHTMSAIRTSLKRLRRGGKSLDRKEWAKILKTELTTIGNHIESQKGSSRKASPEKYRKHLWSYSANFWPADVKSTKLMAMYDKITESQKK

Take `O=C(Nc1ccccc1F)N(CCO)Cc1ccsc1`: the Percent Effect in [1] was -4.39%; in [2], 0%; in assay [3], 2.24%; in [4], 1.32%; in [5] it was -3.76%; in [6], -1.92%. Also, the Percent Effect in assay [7] is -2.51%; in assay [8], 29.1%; in [9], -1.47%; in [10] it was -4.88%; in [11], 10.7%.
Turning to `CCn1cc(C(=O)NC2CCN(S(C)(=O)=O)CC2)c2ccccc21`, the Percent Effect in assay [1] is -3.22%; in assay [2], 16.2%; in assay [3], -3.16%; in assay [4] it was 22.3%; in assay [5] it was 4.01%; in assay [6] it was 0.248%. Moreover, the Percent Effect was 5.41% in assay [7]; 6.18% in [8]; 2.15% in assay [9]; 16.1% in assay [10]; -6.57% in assay [11].
For the molecule `COCCc1noc(CNC2CCc3nc(C(C)C)nn3C2)n1` (stereo not drawn), the Percent Effect in [1] is -1.47%; in assay [2], 2.6%; in [3], 8.06%; in assay [4] it was -4.34%; in assay [5], -1.27%; in assay [6], -2.74%. In addition, the Percent Effect in assay [7] was 6.39%; in [8], 17.2%; in assay [9], 0.952%; in [10], 0%; in assay [11] it was -13.7%.
As to `O=C(NCc1ccccn1)N(Cc1ccc(F)cc1F)C1CC1`, the Percent Effect is -3.99% in [1]; 12.7% in assay [2]; 3.15% in [3]; 9.47% in [4]; -0.0944% in assay [5]; -1.52% in assay [6]. For the same molecule, the Percent Effect in assay [7] is 5%; in [8], 12%; in assay [9], 5.42%; in assay [10] it was 13.9%; in assay [11], -5.13%.
Turning to `CCc1n[nH]c(C2CN(CCc3cccs3)CCO2)n1` (stereo not drawn), the Percent Effect in assay [1] is -7.68%; in assay [2] it was 11.4%; in [3], -4.38%; in assay [4], -6.28%; in assay [5] it was 3.38%; in assay [6] it was -1.94%. In addition, the Percent Effect is 8.06% in assay [7]; -6.82% in assay [8]; 2.08% in [9]; 17.7% in assay [10]; -43.9% in assay [11].
In the case of `Cc1noc(CCCC(=O)NC(C)c2ccccn2)n1` (stereo not drawn), the Percent Effect in [1] was -1.78%; in assay [2] it was 18.4%; in [3] it was -1.11%; in [4] it was 2.7%; in [5] it was 3.01%; in assay [6], 2.68%. Further, the Percent Effect in assay [7] was 6.52%; in [8], 3.32%; in [9], 10.3%; in assay [10], 21.9%; in assay [11] it was -13.2%.
On to `O=C1CC(c2ccncc2)c2c(c(C(=O)O)cn2-c2ccc(F)cc2)N1` (stereo not drawn), for which the Percent Effect was -3.81% in assay [1]; 12% in assay [2]; -34.9% in assay [3]; -1.44% in [4]; -3.14% in [5]; -3.35% in [6]. The Percent Effect in [7] is 13.7%; in assay [8], 4.82%; in [9] it was 8.47%; in assay [10] it was 15.4%; in [11], -5.97%.
On to `CC(C)NC(=O)N1CCC2(COCc3cnc(-c4cccnc4)nc32)C1` (stereo not drawn), for which the Percent Effect is -3.55% in assay [1]; 2.7% in [2]; 6.5% in assay [3]; 0.534% in assay [4]; -6.94% in [5]; 4.78% in assay [6]. Moreover, the Percent Effect in assay [7] was 12%; in [8], 6.17%; in [9], 1.08%; in [10] it was 5.13%; in [11], 2.74%.
